Experimental findings from PubChem BioAssay AID1672 (Johns Hopkins Ion Channel Center, 2009) are described below.

In all, about 310,000 compounds went through this assay and about 2,600 (0.84%) were called active.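 The calls were made as follows: active = fluorescence ratio B-score at or below minus 3 SD of library scores, with starting-brightness B-score within 2 SD (cut at about -4.2 in these data); inactive = the rest.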 What follows is part of a selection rich in actives, with near analogues and random picks from the rest.

For this assay, the target named is Inward rectifier potassium channel 2 (Mus musculus) (UniProt P35561). The assay can be described thus: inhibitors of mouse Kir2.1 inward-rectifier potassium channel (AID 1672).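 Also: channel flux triggered by added potassium and thallium sulfate stimulus; B-score of peak minus minimum fluorescence over baseline after thallium stimulus; more negative B-score means stronger Kir2.1 block with less thallium influx.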 The settings on record: HEK293-Kir2.1, FluxOR thallium flux fluorescence; at 10 µM; active compounds read low.
Sequence of Inward rectifier potassium channel 2 (Mus musculus) (P35561 whole entry, looked up): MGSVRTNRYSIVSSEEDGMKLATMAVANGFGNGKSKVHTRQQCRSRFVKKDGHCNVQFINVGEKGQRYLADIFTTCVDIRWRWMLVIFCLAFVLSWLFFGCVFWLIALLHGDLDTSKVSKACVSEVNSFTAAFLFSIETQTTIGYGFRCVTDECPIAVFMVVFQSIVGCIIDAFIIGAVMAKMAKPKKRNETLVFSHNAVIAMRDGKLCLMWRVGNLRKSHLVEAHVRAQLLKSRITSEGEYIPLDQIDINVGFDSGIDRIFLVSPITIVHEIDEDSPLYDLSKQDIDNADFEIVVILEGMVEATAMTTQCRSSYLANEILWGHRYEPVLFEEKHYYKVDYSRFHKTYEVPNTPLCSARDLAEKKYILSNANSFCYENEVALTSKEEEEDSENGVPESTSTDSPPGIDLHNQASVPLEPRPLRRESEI
As to `CC1CCCN(CCOCCOc2ccccc2-c2ccccc2)C1` (stereo not given), the B-score was -6.74 (active).

For the compound `COc1ccc(Nc2ncnc3sc(-c4ccccc4)cc23)c(OC)c1`, the B-score is 0 (inactive). As to `CN(CC(=O)NCc1cccnc1)S(=O)(=O)c1cc(Cl)ccc1Cl`, the B-score is 0.05 (inactive).

Take `Nc1ccccc1/C=N\N=C/c1ccccc1N`: the B-score was -1.02 (inactive). Turning to `COCCNC(=O)COc1ccc(N(C)S(=O)(=O)c2ccc3ccccc3c2)cc1`, the B-score was -5.91 (active).

In the case of `CN1c2ccc([N+](=O)[O-])cc2C(C)(C)C12C=Cc1cc(C(=O)O)ccc1O2` (stereo not given), the B-score is 0.63 (inactive).

In the case of `COc1ccc(C(=O)c2c3ccc([N+](=O)[O-])cc3[n+]([O-])n2CCCN)cc1`, the B-score was 0.68 (inactive). Take `O=C(O)C1C2C=CC(C2)C1C(=O)NCc1ccccc1` (stereo not given): the B-score was -0.26 (inactive).

As to `O=S(=O)(Nc1cccc(-c2ccc(N3CCOCC3)nn2)c1)c1ccc(Cl)c(Cl)c1`, the B-score is 0.82 (inactive). As for `CC12CN(Cc3ccccc3)CC(C)(CN(Cc3ccccc3)C1)C2=NO`, the B-score was -8.19 (active). As to `Cc1ccc(-c2nn(-c3ccccc3)cc2/C=C2\SC(=S)N(CCCCCC(=O)O)C2=O)o1`, the B-score is -6 (active). For `Cc1sc2ncnc(N3CCC(C(=O)NNC(=O)c4ccc(F)cc4)CC3)c2c1C`, the B-score is 0.05 (inactive).

For the compound `Cc1nnc(SCC(=O)NCCOc2ccc(Cl)cc2)n1-c1ccccc1`, the B-score is -0.16 (inactive). The value for `CCN(CC)CCOC(=O)c1ccc(NC(=O)CNC(=O)c2ccccc2)cc1` was 0.63 (inactive); that for `CC(C)(C)c1cc2cccnc2n1Cc1ccccc1` was -3.38 (inactive); that for `CC1CCN(c2ccc(-c3ccc(NC(=O)c4ccco4)cc3)nn2)CC1` was 2.11 (inactive). For the compound `Cc1ccc2[nH]c3c(c2c1)CN(C(=O)CN1CCN(c2ccccc2)CC1)CC3`, the B-score is 0.62 (inactive). Regarding `Cc1ccc(C(=O)NNC(=O)C(C)Oc2ccc3ccccc3c2)o1` (stereo not given), the B-score is 0.32 (inactive).

For the compound `Cc1cc2oc3ccc(NCCC4CCCN4C)cc3c(=O)c2cc1C` (stereo not given), the B-score was -7.66 (active). The value for `COc1ccc(C)cc1NC(=O)CSc1nnc2ccc(-c3ccccn3)nn12` was 0.98 (inactive); that for `COc1cccc(C(=O)NCCS(=O)(=O)NCC2CCCO2)c1` (stereo not given) was 2.76 (inactive). As for `O=C(COc1coc(CN2CCN(c3ccccc3)CC2)cc1=O)Nc1ccccc1F`, the B-score was -0.62 (inactive).

For `OC(CNCCc1ccc(Cl)cc1Cl)COc1ccccc1` (stereo not given), the B-score was -5.54 (active). Regarding `CC1(C)C=Cc2c(ccc3c2OC[C@@H](c2ccc(O)cc2O)C3)O1`, the B-score was 0.26 (inactive). Take `Cc1nn(CCOc2ccccc2)c(=O)n1-c1ccccc1F`: the B-score was -0.66 (inactive). In the case of `COc1ccc(OCC(O)CNCCNc2nccc(C(F)(F)F)n2)cc1` (stereo not given), the B-score is -1.42 (inactive). With `CN(C)S(=O)(=O)c1cccc(C(=O)OCC(=O)N2CCCC2=O)c1` the figure was 0.88 (inactive); with `CCCC(=O)N1CCc2[nH]c3ccccc3c2C1`, 0.74 (inactive); with `S=C(NCCc1ccccc1)NCc1ccccc1Cl`, -2.33 (inactive).

With `COc1cc(OC)c2ccc(=O)oc2c1C(CCN1CCN(c2ccccc2)CC1)c1ccc2c(c1)OCO2` (stereo not given), the B-score is -0.17 (inactive). Regarding `CCn1c(=O)cc(SCC(=O)NCCC2=CCCCC2)c2ccccc21`, the B-score was -8.59 (active). With `Cc1csc(NC(=O)c2ccc(C)s2)n1` the figure was 0.01 (inactive); with `CC(NC(=O)CCCC1CCCCC1)c1ccc(S(N)(=O)=O)cc1` (stereo not given), -5.32 (active).

With `CN(Cc1ccccc1F)C(=O)C(Cc1ccccc1)NC(=O)c1ccccc1` (stereo not given), the B-score is -1.09 (inactive). Turning to `O=C(O)[C@@H]1CCCN1c1ncnc2sc3c(c12)CCC3`, the B-score was 0.12 (inactive). Consider `Cc1ccc(NC(=O)CN(C)Cc2ccc(F)cc2)c([N+](=O)[O-])c1`, for which the B-score was -0.89 (inactive).

On to `COc1ccccc1NC(=O)Nc1nc(CC(=O)Nc2ccccc2F)cs1`, for which the B-score is -0.89 (inactive). In the case of `CC1CCC2(CC1)NC(=O)N(CC(=O)c1ccc3c(c1)OCO3)C2=O` (stereo not given), the B-score was 0.27 (inactive). Consider `CCOC(=O)CN(C)Cc1c[nH]c2ccccc12`, for which the B-score was 0.81 (inactive).

Consider `COc1ccc(F)cc1S(=O)(=O)NCC(c1ccc2c(c1)OCO2)N1CCN(C)CC1` (stereo not given), for which the B-score is -0.39 (inactive). As for `O=S(=O)(O)Oc1c[nH]c2ccccc12`, the B-score is 0.01 (inactive). `CC1=C/C(=N\OS(=O)(=O)c2ccccc2)C=CC1=O`: the B-score is -8.49 (active). With `CSc1ncc(Sc2ccccc2)c(C(=O)O)n1`, the B-score was 0.25 (inactive). Turning to `C(=C\c1ccccc1)/CSc1nnc(-c2cccnc2)n1Cc1ccco1`, the B-score was -6.26 (active). As to `c1ccc2cc(OCCN3CCCC3)ccc2c1`, the B-score is 1.22 (inactive).

As to `CCC(C(=O)OCCN(CC)CC)c1ccccc1` (stereo not given), the B-score is 0.4 (inactive). The value for `O=C(CCl)N(Cc1cccc([N+](=O)[O-])c1)c1cccc(Cl)c1` was -5.7 (active); that for `N#Cc1cccc(Nc2c3c(nc4ccccc24)CCCC3)c1` was -0.49 (inactive); that for `O=C(CSc1nnc(-c2ccco2)n1Cc1ccccc1)NC(=O)NCc1ccco1` was -1.04 (inactive). Take `CC(NC(=O)CNC(=O)Cc1cccc2ccccc12)c1ccc(S(N)(=O)=O)cc1` (stereo not given): the B-score was 1.18 (inactive). For the compound `O=C(Nc1ccc(OC(F)(F)F)cc1)c1ccc2c(c1)no[n+]2[O-]`, the B-score is 0.38 (inactive). With `Cc1ccc(SC(C)C(=O)NCc2ccc(F)cc2)cc1` (stereo not given), the B-score is -0.79 (inactive). On to `CCOc1ccc(/C=C/C(=O)N(CC)CC(=O)NCc2cccs2)cc1OC`, for which the B-score is 0.23 (inactive). Take `CCc1ccc(-c2nn(-c3ccccc3)cc2CSC(=N)N)cc1`: the B-score is -10.6 (active).

For the compound `O=C(NCC(c1ccco1)N1CCc2ccccc21)c1cccc(F)c1` (stereo not given), the B-score is -0.73 (inactive). The value for `COc1ccccc1CSc1ncc(-c2ccc([N+](=O)[O-])cc2)[nH]1` was 0.65 (inactive). The value for `COc1ccc(NC(=S)NCC2CCN(c3ccc(OC)cc3)C2)cc1` (stereo not given) was 1.12 (inactive); that for `Cc1nn(C)cc1C(=O)c1ccccc1` was 0.22 (inactive). Regarding `CC1(C)NC(=O)N(CCCCSc2ccc(Cl)cc2)C1=O`, the B-score is -6.38 (active). As to `COc1cc(NC(=O)c2ccccc2NS(=O)(=O)c2ccc(Cl)s2)cc(OC)c1`, the B-score is -4.91 (active).

As for `O=C(/C=C/c1ccc2c(c1)OCO2)NCc1ccc(F)cc1`, the B-score was -0.53 (inactive). With `CCNC(=S)NNC(=O)C1CCN(Cc2ccccc2)CC1` the figure was -0.93 (inactive). With `S=C(Nc1ccc(Br)cc1)NC1CCN(Cc2ccccc2)CC1` the figure was -9.22 (active); with `O=C(Nc1nc2ccc([N+](=O)[O-])cc2s1)c1ccc(S(=O)(=O)N2CCCc3ccccc32)cc1`, 1.56 (inactive); with `O=C(CN1C(=O)c2ccccc2C1=O)NCc1ccc(C(=O)O)cc1`, -0.03 (inactive).
